EWS-Fli block: EWS/Fli transcriptional activity inhibition; A673 NR0B1-luciferase reporter, viability-normalised; inhibition, % at 12.6 µM; 350,000 compounds, 0.67% hits; AID 651661;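 active = mean inhibition of at least 50% after viability correction, with every replicate also passing that limit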;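 note: firefly luciferase signal divided by Alamar Blue viability fluorescence both relative to DMSO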
PAX8 reporter: lowers PAX8-driven luciferase in RMG-I cells; RMG-I TPO-luciferase reporter, SteadyGlo, 24 h; inhibition, % at 12.6 µM; 360,000 compounds, 1.2% hits; AID 652154;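 active = mean replicate inhibition at least 60% with every replicate also reaching 60%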;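 note: luciferase light reporting Pax8 driven TPO promoter activity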
CFTR F508del cor: correctors of CFTR F508del function in bronchial epithelial cells; CFBE cells, YFP halide quenching; stimulated with forskolin plus potentiator P3; % fluorescence drop versus neutral controls; activity (quench increase), % at 7.58 µM; 350,000 compounds, 0.36% hits;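 active = mean added fluorescence quench of at least 8% versus neutral control, with both replicates also reaching 8%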;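 note: cells transiently co-express mutant CFTR-F508del with the halide-sensitive YFP; corrector assay measuring rescue of mutant channel to the surface after 24 h compound exposure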
LGR2 inh: blocks bursicon-induced cAMP signaling via Drosophila LGR2; HEK293 LGR2, CRE-luciferase, bursicon-stimulated, 4 h; inhibition, % at 9.99 µM; 380,000 compounds, 0.35% hits; AID 720647;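 active = drop in luminescence signal, shown as inhibition above about 50% in the replicate tests, limit read from the data, passing the limit was not always enough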;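 note: agonist challenge used bursicon conditioned medium at about half maximal strength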
Numbers stand for hits; ! = not confirmed by another sample. A selection: hits, their analogues and other compounds. The true share with any hit is near 1.8%.

For COc1ccc(-c2sc3ccccc3c2-c2ccc(OCCN(C)C)cc2)cc1 the results were EWS-Fli block inactive, PAX8 reporter 100.1, CFTR F508del cor inactive and LGR2 inh inactive.
`O=C(NC(Nc1nc2ccc([N+](=O)[O-])cc2s1)(C(F)(F)F)C(F)(F)F)c1ccccc1Cl` gave EWS-Fli block inactive, PAX8 reporter 101 and LGR2 inh inactive.
For CCN1/C(=C/c2ccc3cc(C)ccc3[n+]2CC)Sc2cc(C)c(C)cc21 the results were EWS-Fli block 73, PAX8 reporter 88, CFTR F508del cor inactive and LGR2 inh inactive.
For CC(C)C(=O)Nc1ccc2c(c1)C(=O)N(C)[C@H]1CC[C@@H](CC(=O)N[C@@H](C)c3ccccc3)O[C@@H]1CO2 the results were EWS-Fli block inactive, PAX8 reporter inactive, CFTR F508del cor inactive and LGR2 inh inactive.
`C[C@@H]1CN([C@H](C)CO)C(=O)Cc2cc(NS(=O)(=O)c3ccc(Cl)cc3)ccc2O[C@H]1CN(C)Cc1ccc(Cl)c(Cl)c1` gave EWS-Fli block inactive, PAX8 reporter inactive, CFTR F508del cor inactive and LGR2 inh inactive.
`CCn1c(O)c(N=Nc2ccc3ccccc3n2)c2ccccc21` gave EWS-Fli block inactive, PAX8 reporter inactive, CFTR F508del cor inactive and LGR2 inh inactive.
`CCOC(=O)N=Nc1c2ccccc2c2nc3no[nH]c3nc12` gave EWS-Fli block 54, PAX8 reporter 87 and LGR2 inh 101.
`CCN1[C@H](C(=O)N[C@@H](C)c2ccccc2)[C@@H](CO)[C@@H]2Cn3c(ccc(-c4cccc(F)c4)c3=O)[C@@H]21` gave EWS-Fli block inactive, CFTR F508del cor inactive and LGR2 inh inactive.
CCCNC(=O)Nc1ccc2c(c1)C(=O)N(C)[C@@H]1CC[C@@H](CC(=O)NCCCN(C)C)O[C@H]1CO2 was read as EWS-Fli block inactive, PAX8 reporter inactive, CFTR F508del cor inactive and LGR2 inh inactive.
For C[C@H]1CN([C@@H](C)CO)C(=O)c2c(c3ccccc3n2C)-c2ccccc2CO[C@@H]1CN(C)S(=O)(=O)c1ccsc1 the results were EWS-Fli block inactive, PAX8 reporter 92.3, CFTR F508del cor inactive and LGR2 inh inactive.
`CCC(C)(C)c1ccc(Oc2ccc(N)cc2)cc1` gave EWS-Fli block 65, PAX8 reporter inconclusive and CFTR F508del cor inactive.
COc1ccc(C(=O)NCC(c2ccco2)N2CCc3ccccc32)cc1 (configuration not stated) was read as EWS-Fli block inconclusive, PAX8 reporter inactive, CFTR F508del cor 12 and LGR2 inh inactive.
`Cc1ccc(S(=O)(=O)N(C)C[C@H]2OCc3ccccc3-c3c(n(C)c4ccccc34)C(=O)N([C@@H](C)CO)C[C@@H]2C)cc1` gave EWS-Fli block inactive, CFTR F508del cor inactive and LGR2 inh inactive.
For COc1ccc(S(=O)(=O)Nc2cccc3c2O[C@H](CN(C)S(=O)(=O)c2ccc(F)cc2)[C@H](C)CN([C@H](C)CO)C3=O)cc1 the results were EWS-Fli block inactive, PAX8 reporter inactive, CFTR F508del cor inactive and LGR2 inh inactive.
`N#Cc1cccc(-c2ccc(C3[C@@H]4CN(C(=O)C5CCOCC5)C[C@H]3N4)cc2)c1` (some centres not stated) gave EWS-Fli block inactive, PAX8 reporter inactive, CFTR F508del cor inactive and LGR2 inh inactive.
For C[C@@H]1CN([C@@H](C)CO)C(=O)Cc2cc(NC(=O)C3CCCCC3)ccc2O[C@H]1CN(C)S(=O)(=O)c1ccc(Cl)cc1 the results were EWS-Fli block inactive, CFTR F508del cor inactive and LGR2 inh inactive.
For O=C(Cn1ncc(Cl)c(Cl)c1=O)Nc1ccc2c(c1)OCO2 the results were EWS-Fli block inactive, PAX8 reporter 89, CFTR F508del cor inactive and LGR2 inh inactive.
For Cc1ccc2c(c1)[C@H]1[C@H](CO2)[C@H](c2ccccc2)[C@]2(C)C(=O)Nc3cc(F)ccc3C(=O)N12 the results were EWS-Fli block 61, PAX8 reporter inactive, CFTR F508del cor inactive and LGR2 inh inactive.
Screening Cn1nnnc1SCC(=O)Nc1ccccc1Br returned PAX8 reporter inactive, CFTR F508del cor inactive and LGR2 inh inactive.
O=C1NN(c2cccc(Br)c2)C(=O)/C1=C\c1ccc(O)cc1 was read as EWS-Fli block inactive, PAX8 reporter inactive, CFTR F508del cor 8.6 and LGR2 inh inactive.
COc1ccc(NC(=O)N[C@@H]2CC[C@@H](CCn3cc(-c4ccc(F)cc4)nn3)O[C@@H]2CO)cc1 was read as EWS-Fli block inactive, PAX8 reporter inactive, CFTR F508del cor 9.2 and LGR2 inh inactive.
CN(C)S(=O)(=O)c1ccc(-c2csc(N/N=C/c3ccco3)n2)cc1 was read as EWS-Fli block inactive, PAX8 reporter inactive, CFTR F508del cor inactive and LGR2 inh 102.
`C[n+]1c2cc(N)ccc2cc2ccc(N)cc21` gave EWS-Fli block 62, PAX8 reporter 66!, CFTR F508del cor 62 and LGR2 inh inactive.
Screening CC(=O)OCCn1c2nc(=O)[nH]c(=O)c-2nc2cc(C)c(C)cc21 returned EWS-Fli block inactive, PAX8 reporter inactive, CFTR F508del cor 18 and LGR2 inh inactive.
C[C@@H]1CN([C@@H](C)CO)C(=O)Cc2cc(NC(=O)CCC(F)(F)F)ccc2O[C@H]1CN(C)Cc1ccc(-c2ccccc2)cc1 was read as EWS-Fli block inactive, PAX8 reporter 100, CFTR F508del cor inactive and LGR2 inh inactive.
Screening CCN(CC)CCN1C(=O)C(O)=C(C(C)=O)C1c1ccccc1[N+](=O)[O-] (configuration not stated) returned EWS-Fli block inactive, PAX8 reporter inactive and CFTR F508del cor inactive.
Screening CCN(C(=O)CSc1nc(N)cc(=O)[nH]1)c1c(N)n(Cc2ccccc2)c(=O)[nH]c1=O returned EWS-Fli block inactive, PAX8 reporter inactive, CFTR F508del cor inactive and LGR2 inh inactive.
Screening Cc1ccc(NC(=O)CSc2nc3ccccc3c(=O)n2Cc2cccs2)cc1 returned EWS-Fli block inactive, PAX8 reporter 66, CFTR F508del cor inactive and LGR2 inh inactive.
For Cc1cc2occ(CC(=O)N(C)CC(=O)Nc3ccccc3Cl)c2cc1C the results were EWS-Fli block inactive, CFTR F508del cor inactive and LGR2 inh inactive.
Screening CC1COCC(C)N1C(=O)c1cccnc1 (configuration not stated) returned EWS-Fli block inactive, PAX8 reporter inactive, CFTR F508del cor inactive and LGR2 inh inactive.
`O=C(Nc1ccc2c(c1)[C@@H]1C[C@@H](CC(=O)N3CCOCC3)O[C@H](CO)[C@@H]1O2)c1ccc2c(c1)OCO2` gave EWS-Fli block inactive, PAX8 reporter inactive, CFTR F508del cor inactive and LGR2 inh inactive.
`Cc1ccc(/C=N/Nc2ccc(C(=O)O)cc2)o1` gave EWS-Fli block inactive, PAX8 reporter inactive, CFTR F508del cor inactive and LGR2 inh inactive.
Screening O=C(CSC1=NCCN1)Nc1cccc([N+](=O)[O-])c1 returned EWS-Fli block inactive, PAX8 reporter inactive, CFTR F508del cor 10 and LGR2 inh inactive.
O=C1C=C(NCc2ccco2)CCC1 was read as EWS-Fli block inactive, CFTR F508del cor inactive and LGR2 inh inactive.
Cc1ccc(S(=O)(=O)OCCC2=CC(=O)CCN2Cc2ccccc2)cc1 was read as EWS-Fli block inactive, PAX8 reporter inactive, CFTR F508del cor inactive and LGR2 inh inactive.
`Cc1ccc(S(=O)(=O)NCc2ccc(C(=O)N3CCN(c4ccc([N+](=O)[O-])cc4)CC3)cc2)cc1` gave EWS-Fli block inactive, PAX8 reporter 88.4, CFTR F508del cor inactive and LGR2 inh inactive.
